JMJD2A Tudor – JMJD2A Tudor domain (human) inhibition | Potency, µM (top dose mostly 114 µM), without a hit: at the top dose activity change, negative = inhibition, actives largely listed as inhibitors | actives 4.4% (n = 390,000) | O75164 | AlphaScreen JMJD2A-Tudor / H3K4me3 peptide binding; further: on the % scale 0 is the no-effect control and ±100 the full control effect; nearly all actives have a fitted effect of over 50% in size
HP1b chromo inh – inhibitors of HP1-beta chromodomain binding to methylated histone tails; AlphaScreen HP1-beta / biotin-H3K9me3 peptide binding; Potency, µM (highest dose often 114 µM), without a hit: at the highest dose activity change, negative = inhibition, most hits filed as inhibitors; actives 0.56% (n = 390,000); AID 540317; further: nearly all actives have a fitted effect of over 70% in size
Target sequence (P83916 whole entry, looked up): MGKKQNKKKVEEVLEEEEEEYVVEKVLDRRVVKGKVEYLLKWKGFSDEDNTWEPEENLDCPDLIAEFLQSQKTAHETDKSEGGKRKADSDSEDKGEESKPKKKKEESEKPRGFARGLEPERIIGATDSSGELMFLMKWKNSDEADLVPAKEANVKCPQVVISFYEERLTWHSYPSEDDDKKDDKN
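Compound inhibition of the preformed complex between 50 nM HP1-beta and 50 nM biotinylated H3K9me3 peptide was read by AlphaScreen. Buffer was PBS pH 7.4 with 0.01% Tween-20. Incubations ran 30 min at room temperature, with 10 ug/mL donor/acceptor beads.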
G9a block – blocks human histone lysine methyltransferase G9a; Q96KQ7; G9a H3K9 monomethylation, AlphaScreen, 2 h; Potency, µM (top dose mostly 102 µM), without a hit: at the highest dose activity, negative = inhibition, most hits filed as inhibitors; actives 8.8% (n = 350,000); further: on the % scale 0 is the no-effect control and ±100 the full control effect; nearly all actives have a fitted effect of over 75% in size
Target sequence (Q96KQ7 913-1193 limits assumed): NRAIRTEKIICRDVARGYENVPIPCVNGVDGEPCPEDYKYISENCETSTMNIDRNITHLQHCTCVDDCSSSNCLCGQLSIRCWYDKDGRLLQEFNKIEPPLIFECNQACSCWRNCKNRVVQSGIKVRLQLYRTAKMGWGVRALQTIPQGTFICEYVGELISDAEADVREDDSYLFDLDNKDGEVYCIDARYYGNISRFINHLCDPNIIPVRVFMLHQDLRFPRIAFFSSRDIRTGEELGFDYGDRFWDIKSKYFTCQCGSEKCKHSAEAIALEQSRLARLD
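Chemiluminescent proximity detection of H3K9 monomethylation, read after 10 min bead incubation in the dark. Reaction: 20 nM G9a, 500 nM biotin-H3K9 peptide, 20 uM SAM cofactor, 2 h, room temperature, following 15 min enzyme-compound preincubation.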
L3MBTL1 block – blocks human L3MBTL1. AlphaScreen L3MBTL1–H3K9me1 peptide binding. actives 0.66% (n = 230,000). Potency, µM (top dose mostly 57.1 µM), for inactives: at the top dose activity, negative = inhibition, hits mostly inhibitors; further: on the % scale 0 is the no-effect control and ±100 the full control effect; nearly all actives have a fitted effect of over 60% in size
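L3MBTL1 50 nM + b-AHA-H3(1-15)K9me1 75 nM, 30 min RT; compound added, 30 min RT; streptavidin donor/Ni-chelate acceptor beads 10 ug/mL each final, 30 min RT dark; AlphaScreen read.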
BAZ2B inh – blocks human BAZ2B. Q9UIF8. AlphaScreen BAZ2B-H3K14Ac peptide displacement. Potency, µM (highest dose often 114 µM), for the others: at the top dose activity change, negative = inhibition, most hits filed as inhibitors. actives 4.4% (n = 360,000). AID 504333; further: on the % scale 0 is the no-effect control and ±100 the full control effect; nearly all actives have a fitted effect of over 60% in size
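BAZ2B (50 nM) with biotin-H3(5-23)K14Ac peptide (50 nM) in PBS pH 7.4, 0.01% Tween-20, preformed 30 min, then compound 30 min at room temperature; top concentration 110uM. AlphaScreen streptavidin donor/nickel chelate acceptor beads (10 ug/mL final), 20 min dark, signal read.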
* = called active by the depositor; ? = inconclusive; · = no result given; ! = a repeat was not active; [ ] = remark or other dose. This is a sample that favours compounds with a hit; in the whole collection about 11% have one here. The call rests on the fitted dose curve; in most records, active means well fitted inhibition curve with a large enough effect; inconclusive means small, poorly fitted or top-dose-only effect; inactive means no such curve, though single readings can be large or run the other way. Potency means the concentration at half of the fitted maximal effect.

SMILES	JMJD2A Tudor	HP1b chromo inh	G9a block	L3MBTL1 block	BAZ2B inh
CC(C)n1c(=O)[nH]c2ccccc21	-13%	19%	8%	10%	-6%
COc1ccccc1C(=O)c1cn(CC(=O)Nc2ccccc2F)c2nc(C)ccc2c1=O	-26%	14%	1%[59 µM]	·	-5%
CC1CN(Cc2cnc(Cl)s2)CC(C)O1 (centres undefined)	-11%	45%	?	-15%[11.4 µM]	-18%
COc1ccc(-n2nc(C(=O)NCC(=O)N3CCN(c4ccccc4)CC3)c3ccccc3c2=O)cc1OC	-13%	65%	45µM*	·	2%
Cc1ccccc1N=CC=C1OC(C)(C)C(C)(C)O1	-13%	22%	40µM*	-9%	1%
CCOc1cc(/C=C/C(=O)O)ccc1OCc1ccccc1	2%	46%	-32%	·	·
COc1cc(Cl)c(C)cc1NC(=O)Cn1cc(S(=O)(=O)N2CCC(C)CC2)c2ccccc2c1=O	-16%	11%	-28%[59 µM]	·	-16%
COc1ccc(N/N=C(C)/C(=N/O)C(=O)Nc2ccccc2)cc1	?	?	22µM*	-3%	-38%
COC(=O)N1CCC[C@@]2(CCN(c3ccccn3)C2)C1	·	·	-7%[12.7 µM]	·	·
N#Cc1nc(-c2ccc(Cl)cc2)oc1N1CCCCC1	?	-60%	?	-14%	40µM*
COc1ccc(C2c3c(-c4ccccc4O)n[nH]c3C(=O)N2Cc2ccco2)cc1 (centres undefined)	?	-15%	-37%[59 µM]	·	35µM*
COc1ccc2c(CC(=O)OCC(=O)Nc3ccc(C)cc3)coc2c1	-29%	4%	-8%[12.7 µM]	?	50µM*
Fc1cccc(Cl)c1-c1nnc2ccc3ccccc3n12	-34%	-16%	32µM*	-1%	·
CCOc1ccc(NC(=O)CCCn2c(C)c3cnn(-c4ccccc4)c(=O)c3c2C)cc1	-23%	20%	43%[59 µM]	·	-2%
C[C@H]1CC[C@H]2C(=O)N3[C@H](c4ccccc4Br)[C@@H](C)CC[C@H]3C(=O)N2[C@@H]1c1ccccc1Br	·	·	50µM*	-13%	-38%
CC(OC(=O)CN1C(=O)c2ccccc2C1=O)C(=O)NC1CCCCC1 (centres undefined)	-1%	47%	29%	·	-17%
O=C(CSc1n[nH]c(-c2ccco2)n1)N1c2ccccc2Sc2ccccc21	-26%	-10%	50µM*	-24%	56µM*
C#CCOCCOCCOCCNc1nc(N2CCN(C(=O)[C@H](CO)n3cc([C@@H](N)C(C)C)nn3)CC2)nc(N2CCN(C(=O)[C@H](CO)n3cc([C@@H](N)C(C)C)nn3)CC2)n1	79µM*	23%	·	·	·
Cc1cc(NC(=O)CSc2ccc3nnc(-c4ccc(F)cc4)n3n2)no1	-9%	-2%	79µM*	-1%	-21%
CCOC(=O)C1=CN(C(=O)OC(C)(C)C)C(CN2C(=O)COCC2=O)C1 (centres undefined)	-73%	?	·	·	·
COc1ccc(N2CCN(C(=O)CN(c3cccc(Br)c3)S(C)(=O)=O)CC2)cc1	?	-20%	-33%[2.33 µM]	·	?
O=C1c2ccccc2NC(c2cn[nH]c2-c2ccc(Cl)cc2)N1O (centres undefined)	?	42%	28µM*	8%	-34%
COc1cc(/C=C2/CC/C(=C/c3ccc(O)c(OC)c3)C2=O)ccc1O	-19%[11.4 µM]	-7%	?	-14%	?
O=C(Nc1nc(Nc2cc(F)cc(F)c2)nc(NC2CCCC2)n1)OCc1ccccc1	-18%	·	·	·	·
CCOc1ccc(/C=C2\SC(=S)N(CCC(=O)O)C2=O)cc1	-23%	10%	4%	5%	-22%
SMILES	JMJD2A Tudor	HP1b chromo inh	G9a block	L3MBTL1 block	BAZ2B inh
CCCc1cc(SCC(=O)Nc2c(C)n(C)n(-c3ccccc3)c2=O)n2c(nc3ccccc32)c1C#N	27%	43%	7.9µM*	·	28%
CCCOc1cccc(C2/C(=C(/O)c3ccc(OC)cc3)C(=O)C(=O)N2CCN(C)C)c1 (centres undefined)	-26%	17%	50µM*	-3%	2%
Cc1csc(SCC(=O)Nc2cc([N+](=O)[O-])ccc2F)n1	-20%	27%	32%[12.7 µM]	1%	3%
CN(C)CCOc1cc(Cl)cc(Cl)c1	2%	57%	4%	-1%	1%
CSc1nc(=NC(C)=O)ss1	32µM*	?	?	3%[11.4 µM]	?
CCCOc1cccc(C2c3c(oc4ccc(F)cc4c3=O)C(=O)N2CCc2ccc(OC)cc2)c1 (centres undefined)	-4%	34%	-5%[59 µM]	·	1%
O=[N+]([O-])c1cc2c(c3cccnc13)COCO2	25µM*	?	·	·	·
COC(=O)c1cc(NC2(c3ccccc3)C(=O)c3ccccc3C2=O)cc(C(=O)OC)c1	-31%	20%	-36%[59 µM]	·	-27%
Cc1ccc(NC(=O)CSc2n[nH]c(-c3ccccn3)n2)cc1	4µM*	58%	8%[59 µM]	·	4µM*
O=C(Nc1ccc2c(c1)C(=O)c1ccccc1-2)c1ccccc1	-10%	16%	·	·	·
O=C(CSCc1ccccc1)Nc1cc([N+](=O)[O-])ccc1F	-28%	33%	32µM*	-16%	?
CCOC(=O)CCNC(C(=O)OCC)c1ccccc1 (centres undefined)	35µM*	?	?	·	?
CC(=O)N1c2c(cc(Br)cc2S(=O)(=O)N2CCN(c3cccc(Cl)c3)CC2)CC1C (centres undefined)	-26%	13%	-29%[59 µM]	·	-11%
CCOc1cc(C(=O)Nc2cc3c(cc2N2CCCC2)n(C)c(=O)c(=O)n3C)cc(OCC)c1OCC	-22%	25%	10µM*	·	-21%
Cc1nc2cc(C(=O)O)ccc2n1-c1ccc(C(C)C)cc1	-27%	-6%	16µM*	·	?
O=C(/C=C/c1ccco1)N(Cc1ccccc1)C1CCS(=O)(=O)C1 (centres undefined)	-15%	26%	35µM*	-5%	-28%
N#Cc1ccc(C(=O)OCC(=O)N2CCCC2)cc1	-7%	12%	45µM*	·	3%
COc1cccc(C(=O)NCCS(=O)(=O)N2CCc3ccccc3C2)c1	-15%	16%	-40%	0%	6%
CCS(=O)(=O)c1ncc(N(Cc2cccc(F)c2)Cc2ccco2)c(C(=O)Nc2ccccc2Cl)n1	-17%	35%	-25%[59 µM]	·	-21%
O=C(O)c1nccnc1C(=O)Nc1ccc(Cl)cn1	?	7%[57 µM]	45µM*	·	?
CC(=O)N1CCc2cc(S(=O)(=O)CCC(=O)Nc3ccc(Cl)cc3F)ccc21	-10%	49%	71µM*	·	-20%

From PubChem
